{"source": "PubChem BioAssay (EPA / NIEHS)", "note": "Records with an inconclusive call do not appear. The source made the active and inactive calls. The calls were made as follows: active = hit-call score of the fitted dose curve at least 0.9, where 1 is the maximum; inconclusive = response in the unintended direction; inactive = score below 0.9."}
{"read-out": "Cytochrome P450 2C19 (Homo sapiens) (UniProt P33261)", "assay": "CLD_CYP2C19_24hr: CellzDirect (CLD) Gene Expression Assay for xenobiotic metabolism (CYP2C19) at 24 hours (AID 2283687);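 also: activity means mRNA induction above DMSO vehicle baseline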", "method": "CLD_24hr is a cell-based, multiplexed-readout assay that uses hepatocyte, a human liver primary cell, with measurements taken at 24 hours after chemical dosing in a 96-well plate.CLD_CYP2C19_24hr is one of 16 assay component(s) measured or calculated from the CLD_24hr assay. It is designed to make measurements of mRNA induction, a form of inducible reporter, as detected with chemiluminescence signals by Quantitative Nuclease Protection Assay (qNPA) technology.Data from the assay component CLD_CYP2C19_24hr was analyzed at the endpoint, CLD_CYP2C19_24hr, in the positive analysis fitting direction relative to DMSO as the negative control and baseline of activity. Using a type of inducible reporter, gain-of-signal activity can be used to understand changes in the reporter gene as they relate to the gene CYP2C19. Furthermore, this assay endpoint can be referred to as a primary readout. To generalize the intended target to other relatable targets, this assay endpoint is annotated to the cyp intended target family, where subfamily is xenobiotic metabolism.\nHuman hepatocyte cultures were treated daily for two consecutive days with fresh dosing solutions containing appropriate concentrations of the 320 ToxCast chemicals (chemical identities were blinded to CellzDirect and other ToxCast collaborators), vehicle control (0.2% DMSO), and positive control inducers as summarized in Table 1. Due to the large number of treatment groups and chemicals examined, the ToxCast chemicals were divided into two groups (spanning two independent cultures of hepatocytes from separate donor preparations (Hu778: ToxCast plates 1 and 2; Hu776: ToxCast plates 3 and 4). Each preparation of human hepatocyte cultures was treated with respective vehicle control, medium only control, set of six positive controls/reference chemicals for the five hepatic receptor pathways, and a subset of eight of the ToxCast chemicals (indoxacarb, pyrithiobac-sodium, norflurazon, cyhalofop-butyl, methomyl, thiram, acetochlor, and propiconazole). These replicate data, coupled with internal replicates designed within the blinded ToxCast chemical library, provided additional data to evaluate interindividual differences between hepatocyte preparations and their potential impact on chemical profiles.Cell morphology and integrity were evaluated using phase-contrast microscopy as an indicator of hepatocyte cell health (Tyson & Green, 1987). Cultures for each treatment group (i.e., media, vehicle [0.2% DMSO], positive control inducers [multiple concentrations], and the ToxCast chemicals [multiple concentrations]) were observed and cell morphology was assessed relative to vehicle control cultures at each harvest time point (0, 6, 24, or 48 h). […] Images were evaluated at the conclusion of the study to assess changes in cell integrity and account for the effects of chemical exposure on uncharacteristic changes in concentration-dependent gene expression profiles. The results from these determinations of apparent cytotoxicity were annotated (yes/no) alongside the corresponding qNPA data for reference.At the conclusion of each treatment period, hepatocyte cultures (96-well) were washed with 1 volume of HBSS, lysed by addition of 25 ul ArrayPlate lysis buffer (HTG, Tucson, AZ), and 70 ul/well of Denaturation Oil, denatured by incubation at 95C for 10 min, and frozen at approximately -70C until analysis by nuclease protection assay (qNPA) (Roberts et al., 2007). For qNPA analysis, cell lysates were thawed at 50C for approximately 30 min, qNPA probes were added, and samples were incubated at 95C for 10 min to begin the detection process by denaturing the target RNA, dissociating the duplexes and secondary structure hybridization. At the conclusion of the hybridization period, S1 nuclease reagent was added to each sample to digest all nonprotected nucleotides at 50C for 60-90 min. […]"}
{"compound": "CCCCOCN(C(=O)CCl)c1c(CC)cccc1CC", "outcome": "inactive"}
{"compound": "Cc1nc(N(C)C)nc(OC(=O)N(C)C)c1C", "outcome": "inactive"}
{"compound": "Nc1c(Cl)c(F)nc(OCC(=O)O)c1Cl", "outcome": "inactive"}
{"compound": "CCCN(CC)CC1COC2(CCC(C(C)(C)C)CC2)O1", "note": "(stereo unspecified)", "outcome": "inactive"}
{"compound": "CN=C=S", "outcome": "inactive"}
{"compound": "COCC(=O)N(c1c(C)cccc1C)C(C)C(=O)OC", "note": "(stereo unspecified)", "outcome": "inactive"}
{"compound": "CCNC(=O)NC(=O)C(C#N)=NOC", "outcome": "inactive"}
{"compound": "COP(=O)(OC)O/C(C)=C/C(=O)N(C)C", "outcome": "inactive"}
{"compound": "CS(=O)(=O)c1ccc(C(=O)C2C(=O)CCCC2=O)c([N+](=O)[O-])c1", "outcome": "inactive"}
{"compound": "Cc1cnc(C2=NC(C)(C(C)C)C(=O)N2)c(C(=O)O)c1", "note": "(stereo unspecified)", "outcome": "inactive"}
{"compound": "CCCC(=NOCC)C1=C(O)CC(CC(C)SCC)CC1=O", "note": "(stereo unspecified)", "outcome": "inactive"}
{"compound": "C=CCOC(=O)C(C)(C)OC(=O)c1cc(-n2c(=O)cc(C(F)(F)F)n(C)c2=O)ccc1Cl", "outcome": "inactive"}
{"compound": "Clc1cccc(C(Cl)(Cl)Cl)n1", "outcome": "inactive"}
{"compound": "CC(C)N1C(=O)c2ccccc2NS1(=O)=O", "outcome": "inactive"}
{"compound": "CC(C)C1(C)N=C(c2ncccc2C(=O)O)NC1=O", "note": "(stereo unspecified)", "outcome": "inactive"}
{"compound": "COC(=O)NS(=O)(=O)c1ccc(N)cc1", "outcome": "inactive"}
{"compound": "CC1(C)CON(Cc2ccccc2Cl)C1=O", "outcome": "inactive"}
{"compound": "O=P(O)(O)CCCl", "outcome": "inactive"}
{"compound": "CC(C)=CC1C(C(=O)OCc2coc(Cc3ccccc3)c2)C1(C)C", "note": "(stereo unspecified)", "outcome": "inactive"}
{"compound": "COc1cc(OC)nc(NC(=O)NS(=O)(=O)c2ncccc2OCC(F)(F)F)n1", "outcome": "inactive"}
{"compound": "Cc1c(COC(=O)[C@@H]2[C@H](/C=C(\\Cl)C(F)(F)F)C2(C)C)cccc1-c1ccccc1", "outcome": "inactive"}
{"compound": "O=c1n(Cl)c(=O)n(Cl)c(=O)n1Cl", "outcome": "inactive"}
{"compound": "CC(C)(C)C(=O)C(Oc1ccc(Cl)cc1)n1cncn1", "note": "(stereo unspecified)", "outcome": "inactive"}
{"compound": "N#CN=C1SCCN1Cc1ccc(Cl)nc1", "outcome": "inactive"}
{"compound": "CCSC(=O)N1CCCCCC1", "outcome": "inactive"}
{"compound": "CCN(CC)C(=O)C(C)Oc1cccc2ccccc12", "note": "(stereo unspecified)", "outcome": "inactive"}
{"compound": "C=C(C)CN(CC)c1c([N+](=O)[O-])cc(C(F)(F)F)cc1[N+](=O)[O-]", "outcome": "inactive"}
{"compound": "O=C(O)c1c(Cl)ccc2cc(Cl)cnc12", "outcome": "inactive"}
{"compound": "CS(=O)(=O)c1cc(C(F)(F)F)ccc1C(=O)c1cnoc1C1CC1", "outcome": "inactive"}
{"compound": "CC(C)Oc1cccc(NC(=O)c2ccccc2C(F)(F)F)c1", "outcome": "inactive"}
{"compound": "O=C1C2CC=CCC2C(=O)N1SC(Cl)(Cl)Cl", "note": "(stereo unspecified)", "outcome": "inactive"}
{"compound": "CC1(C)C(C=C(Cl)Cl)C1C(=O)OC(C#N)c1cccc(Oc2ccccc2)c1", "note": "(stereo unspecified)", "outcome": "inactive"}
{"compound": "CSC(=O)c1c(C(F)F)nc(C(F)(F)F)c(C(=O)SC)c1CC(C)C", "outcome": "inactive"}
{"compound": "Nc1c(Cl)c(Cl)nc(C(=O)O)c1Cl", "outcome": "inactive"}
{"compound": "COc1cc(Cl)c(OC)cc1Cl", "outcome": "inactive"}
{"compound": "CNC(=O)N(C)c1nnc(C(C)(C)C)s1", "outcome": "inactive"}
